Measurements as given in PubChem BioAssay (NCATS).
Several values for one entry are separate records, joined by “and”; a condition that tells them apart may be missing. Equal values may be shown once. Results filed as inconclusive are left out. Activity calls are given as the source filed them. Calls come from the whole dose curve; as a rule, active = well fitted curve in the direction sought with a large enough effect; inconclusive = small, poorly fitted or top-dose-only effect, or another doubt; inactive = no such curve, though single readings can be large; an effect the other way counts as inactive or inconclusive.

Key:
[1] = qHTS of pediatric cancer cell lines to identify multiple opportunities for drug repurposing: Primary screen for NB1643 cells (AID 1347099); note: nearly all actives have a fitted effect of over 50% in size; note: potency is the fitted concentration of half-maximal effect
Procedure, shortened: (§1)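 Phenotypic viability qHTS, 48 h compound exposure, CellTiter-Glo luminescence read-out; multi-concentration dosing so that potency and efficacy derive directly from the primary screen's curves.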

[2] = qHTS of pediatric cancer cell lines to identify multiple opportunities for drug repurposing: Primary screen for BT-12 cells (AID 1347101); note: nearly all actives have a fitted effect of over 25% in size; note: potency is the fitted concentration of half-maximal effect
Procedure, shortened: (§2)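 Cells (500-1,000/well) rested 5 h, then received compounds for 48 h; metabolically active cells were measured by CellTiter-Glo luminescence. Final concentrations spanned up to 46 µM (MIPE, 11-point) or 0.59 nM-46 µM (NPC, 8-point) in primary screens, 11-point in follow-ups.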

[3] = qHTS of pediatric cancer cell lines to identify multiple opportunities for drug repurposing: Primary screen for OHS-50 cells (AID 1347103); note: nearly all actives have a fitted effect of over 40% in size; note: potency is the fitted concentration of half-maximal effect
Procedure, shortened: as §2

[4] = qHTS of pediatric cancer cell lines to identify multiple opportunities for drug repurposing: Primary screen for MG 63 (6-TG R) cells (AID 1347105); note: nearly all actives have a fitted effect of over 50% in size; note: potency is the fitted concentration of half-maximal effect
Procedure, shortened: as §1

[5] = qHTS of pediatric cancer cell lines to identify multiple opportunities for drug repurposing: Primary screen for control Hh wild type fibroblast cells (AID 1347106); note: nearly all actives have a fitted effect of over 55% in size; note: potency is the fitted concentration of half-maximal effect
Procedure, shortened: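 Cells (500-1,000/well) in growth media were settled 5 h at 37 degrees C, then given compounds for 48 h. Viability was read as CellTiter-Glo luminescence. Primary runs used MIPE at 11 points (0.78 nM-46 µM) and NPC at 8 points (0.59 nM-46 µM); follow-ups used 11 points.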

[6] = qHTS of pediatric cancer cell lines to identify multiple opportunities for drug repurposing: Primary screen for Rh30 cells (AID 1347107); note: series mostly up to about 46 µM; nearly all actives have a fitted effect of over 75% in size
Procedure, shortened: as §2

[7] = qHTS of pediatric cancer cell lines to identify multiple opportunities for drug repurposing: Primary screen for Rh41 cells (AID 1347108); note: nearly all actives have a fitted effect of over 70% in size; note: potency is the fitted concentration of half-maximal effect
Procedure, shortened: as §1

[8] = qHTS of pediatric cancer cell lines to identify multiple opportunities for drug repurposing: Primary screen for LAN-5 cells (AID 1347100); note: potency is the fitted concentration of half-maximal effect
Procedure, shortened: as §2

[9] = qHTS of pediatric cancer cell lines to identify multiple opportunities for drug repurposing: Primary screen for Rh18 cells (AID 1347102); note: nearly all actives have a fitted effect of over 65% in size; note: potency is the fitted concentration of half-maximal effect
Procedure, shortened: as §2

[10] = qHTS of pediatric cancer cell lines to identify multiple opportunities for drug repurposing: Primary screen for RD cells (AID 1347104); note: nearly all actives have a fitted effect of over 55% in size; note: potency is the fitted concentration of half-maximal effect
Procedure, shortened: as §1

[11] = qHTS of pediatric cancer cell lines to identify multiple opportunities for drug repurposing: Confirmatory screen for NB1643 cells (AID 1347109); note: potency is the fitted concentration of half-maximal effect; nearly all actives have a fitted effect of over 45% in size
Procedure, shortened: as §2

[12] = qHTS of pediatric cancer cell lines to identify multiple opportunities for drug repurposing: Confirmatory screen for A673 cells (AID 1347110);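 note: cells exposed to compound for 48 h before the viability read; nearly all actives have a fitted effect of over 65% in size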; note: potency is the fitted concentration of half-maximal effect
Procedure, shortened: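 Forty-eight-hour viability assay. Follow-up compounds ran at 11-point dilutions; positive control bortezomib at 2.3 uM final, neutral control DMSO.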

[13] = qHTS of pediatric cancer cell lines to identify multiple opportunities for drug repurposing: Confirmatory screen for DAOY cells (AID 1347114); note: nearly all actives have a fitted effect of over 65% in size; note: potency is the fitted concentration of half-maximal effect
Procedure, shortened: (§3)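 Viability measured as metabolically active cells via CellTiter-Glo luminescence following 48 hours of compound exposure, 11-point dilutions in confirmatory testing. 500-1,000 cells/well plated 5 hours before dosing; controls were DMSO and 2.3 µM bortezomib.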

[14] = qHTS of pediatric cancer cell lines to identify multiple opportunities for drug repurposing: Confirmatory screen for SJ-GBM2 cells (AID 1347116); note: nearly all actives have a fitted effect of over 60% in size; note: potency is the fitted concentration of half-maximal effect
Procedure, shortened: as §3

[15] = qHTS of pediatric cancer cell lines to identify multiple opportunities for drug repurposing: Confirmatory screen for BT-37 cells (AID 1347117); note: potency is the fitted concentration of half-maximal effect; nearly all actives have a fitted effect of over 55% in size
Procedure, shortened: as §2

[16] = qHTS of pediatric cancer cell lines to identify multiple opportunities for drug repurposing: Confirmatory screen for TC32 cells (AID 1347118);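 note: potency is the fitted concentration of half-maximal effect; cells exposed to compound for 48 h before the read; nearly all actives have a fitted effect of over 65% in size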
Procedure, shortened: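 TC32 cells, 500-1,000/well in growth medium, compound-treated 48 h at 37 °C; viability from CellTiter-Glo luminescence. Primary screen: MIPE 11-point (0.78 nM–46 µM final), NPC 8-point (0.59 nM–46 µM final); confirmatory at 11-point dilutions.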

[17] = qHTS of pediatric cancer cell lines to identify multiple opportunities for drug repurposing: Confirmatory screen for SK-N-MC cells (AID 1347111);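 note: potency is the fitted concentration of half-maximal effect; cells exposed to compound for 48 h before the readout; nearly all actives have a fitted effect of over 70% in size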
Procedure, shortened: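 Seed 500-1,000 cells/well; rest 5 h at 37 degrees C. Pin-transfer compounds, 11-point titration. Incubate 48 h. Add CellTiter-Glo, 15 min RT, read luminescence.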

[18] = qHTS of pediatric cancer cell lines to identify multiple opportunities for drug repurposing: Confirmatory screen for LAN-5 cells (AID 1347113)
Procedure, shortened: as §2

[19] = qHTS of pediatric cancer cell lines to identify multiple opportunities for drug repurposing: Confirmatory screen for NB-EBc1 cells (AID 1347115);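 note: potency is the fitted concentration of half-maximal effect; cells exposed to compound for 48 h before the viability read; nearly all actives have a fitted effect of over 45% in size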
Procedure, shortened: as §2

Measured: Potency

CN1C[C@H](CNC(=O)OCc2ccccc2)C[C@@H]2c3cccc4c3c(cn4C)C[C@H]21
inactive: [1] | [4] | [5] | [6] | [7]
active: [2] 15.5 µM | [3] 21.9 µM

O=C1CC[C@@]2(O)[C@H]3Cc4ccc(O)c5c4[C@@]2(CCN3CC2CC2)[C@H]1O5
inactive: [8] | [2] | [9] | [3] | [10] | [4] | [5] | [6] | [7]

CC(C)=CCOc1c2occc2cc2ccc(=O)oc12
inactive: [1] | [8] | [9] | [10] | [4] | [5] | [6] | [7]

Oc1cccc2cccnc12
inactive: [9] | [4] | [6]

C[C@]12C/C(=C/O)C(=O)C[C@@H]1CC[C@@H]1[C@@H]2CC[C@@]2(C)[C@H]1CC[C@]2(C)O
inactive: [9] | [10] | [4] | [5] | [6] | [7]

Cc1sc2c(c1C)C(c1ccc(Cl)cc1)=N[C@@H](CC(=O)OC(C)(C)C)c1nnc(C)n1-2
active: [1] 5.9 µM | [8] 590 nM | [9] 0.935 µM | [3] 0.344 µM | [10] 0.59 µM | [7] 0.743 µM | [11] 1.31 µM | [15] 1.31 µM | [16] 0.827 µM
inactive: [12] | [13] | [14]

CNC(=O)c1ccc(N2C(=S)N(c3ccc(C#N)c(C(F)(F)F)c3)C(=O)C23CCC3)cc1F
active: [4] 11.8 µM | [5] 13.2 µM | [7] 11.8 µM
inactive: [2] | [9]

CC1=C2C[C@@H]3[C@@H](CC=C4C[C@@H](O)CC[C@@]43C)[C@@H]2CC[C@]12O[C@H]1C[C@H](C)CN[C@H]1[C@H]2C
inactive: [1] | [8] | [9] | [10] | [4] | [5]
active: [3] 30.6 µM

Clc1ccc(COC(Cn2ccnc2)c2ccc(Cl)cc2Cl)cc1 (configuration not stated)
active: [1] 26.6 µM | [2] 15.5 µM
inactive: [9] | [4] | [5] | [6]

Cc1ccc(S(=O)(=O)N[C@@H](CCCCN)C(=O)CCl)cc1
inactive: [1] | [8] | [9] | [3] | [10] | [4] | [5] | [6] | [7]

O=c1[nH]c2ccccc2n1C1CCN(CCCC(c2ccc(F)cc2)c2ccc(F)cc2)CC1
inactive: [5] | [6]
active: [2] 15.5 µM | [3] 17.4 µM

N[C@@H](Cc1ccc(N(CCCl)CCCl)cc1)C(=O)O
active: [1] 9.44 µM and 16.6 µM | [8] 5.96 µM and 3.72 µM | [9] 21.1 µM | [3] 9.78 µM and 3.85 µM | [4] 16.8 µM and 18.7 µM | [11] 6.57 µM | [12] 16.5 µM | [17] 2.61 µM | [18] 5.22 µM | [13] 23.3 µM | [19] 5.85 µM | [14] 20.8 µM | [16] 9.27 µM
inactive: [10] | [5] | [6]

CC[C@@H](CO)NC(=O)[C@@H]1C=C2c3cccc4c3c(cn4C)C[C@H]2N(C)C1
inactive: [9] | [3] | [10] | [5] | [6] | [7]

CCC(=O)C(CC(C)N(C)C)(c1ccccc1)c1ccccc1 (configuration not stated)
inactive: [1] | [8] | [9] | [5] | [6]
active: [3] 22.5 µM

C=C1C[C@@H]2[C@H](CC[C@]3(C)C(=O)CC[C@@H]23)[C@@]2(C)C=CC(=O)C=C12
inactive: [1] | [8] | [9] | [10] | [4] | [5] | [6] | [7]
